# Assay results taken from article PMC4336329 (PLoS ONE, 2015).
# About 14,000 (4.5%) of roughly 310,000 compounds showed an effect of 50% or more. Effects have a minus sign here. The list comes from a sample in which strong results are over-represented; it also holds similar structures and randomly drawn compounds.
# Biological target: human ether-à-go-go-related gene (hERG) potassium channel (human, UniProt Q12809)
# Assay: primary screen, population patch clamp on CHO cells stably expressing hERG; higher = less effect of the substance
# 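Note: peak tail current of the secondary pulse compared with the same well before compound.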
# Chain of human ether-à-go-go-related gene (hERG) potassium channel (Q12809 whole entry, looked up): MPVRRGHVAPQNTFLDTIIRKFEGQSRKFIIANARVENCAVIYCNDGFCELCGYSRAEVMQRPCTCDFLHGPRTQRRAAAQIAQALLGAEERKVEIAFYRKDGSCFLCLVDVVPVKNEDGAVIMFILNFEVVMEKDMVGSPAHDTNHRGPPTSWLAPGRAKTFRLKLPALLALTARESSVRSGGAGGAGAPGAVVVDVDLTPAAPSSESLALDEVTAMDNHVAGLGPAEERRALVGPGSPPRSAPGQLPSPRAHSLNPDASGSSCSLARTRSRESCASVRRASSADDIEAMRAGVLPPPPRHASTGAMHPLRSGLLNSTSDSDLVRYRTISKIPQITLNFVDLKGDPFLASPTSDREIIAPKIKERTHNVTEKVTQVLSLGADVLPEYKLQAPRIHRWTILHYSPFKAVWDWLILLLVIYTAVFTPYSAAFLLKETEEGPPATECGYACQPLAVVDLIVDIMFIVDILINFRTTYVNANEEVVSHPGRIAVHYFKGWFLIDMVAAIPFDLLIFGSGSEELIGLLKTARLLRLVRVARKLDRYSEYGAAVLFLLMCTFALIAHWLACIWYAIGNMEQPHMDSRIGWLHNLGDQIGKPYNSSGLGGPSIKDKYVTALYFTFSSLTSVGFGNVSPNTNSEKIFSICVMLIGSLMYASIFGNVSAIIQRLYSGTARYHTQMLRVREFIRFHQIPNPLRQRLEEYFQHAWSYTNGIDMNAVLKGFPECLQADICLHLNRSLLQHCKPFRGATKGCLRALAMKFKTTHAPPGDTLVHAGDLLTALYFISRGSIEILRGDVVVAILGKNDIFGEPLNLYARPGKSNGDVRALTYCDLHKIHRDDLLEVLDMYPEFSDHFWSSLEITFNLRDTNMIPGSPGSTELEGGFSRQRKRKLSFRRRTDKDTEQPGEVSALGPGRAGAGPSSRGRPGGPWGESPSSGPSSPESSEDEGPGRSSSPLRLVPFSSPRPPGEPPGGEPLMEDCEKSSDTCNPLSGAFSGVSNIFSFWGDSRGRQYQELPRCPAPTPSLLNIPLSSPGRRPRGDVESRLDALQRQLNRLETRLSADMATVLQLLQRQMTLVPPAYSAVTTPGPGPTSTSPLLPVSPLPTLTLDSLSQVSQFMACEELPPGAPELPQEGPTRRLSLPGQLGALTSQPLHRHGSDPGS
row,Structure (SMILES),"hERG current change (%, negative = inhibition) at 10uM [%]"
1,Fc1ccc(CNC2CCN(Cc3ccccc3)CC2)cc1,-65.3
2,COc1cc(NC(=S)NCCC(c2ccccc2)c2ccccc2)cc(OC)c1,3.35
3,O=C1NC(=O)C(CCc2ccncc2)(CCc2ccncc2)C(=O)N1Cc1ccc(F)cc1,-76.6
4,Oc1cccc(-c2nc3c4c(ncn3n2)-c2ccccc2CC42CCCC2)c1,-7.64
5,COc1ccc(C(=O)c2c3ccc([N+](=O)[O-])cc3[n+]([O-])n2CCCC(N)=O)cc1,-34.6
6,CCOC(=O)c1cc2c(=O)n3ccccc3nc2n(CC(C)C)c1=NC(=O)c1c(-c2c(F)cccc2Cl)noc1C,5.66
7,OC(COC1CCCCC1)CN1CCN(c2ccccc2)CC1 (stereo not drawn),-29.8
8,NC12CC3CC(C1)CC(CC(=O)O)(C3)C2,10.8
9,Cc1ccc(NC(=O)c2ccc(Cl)c(N3C(=O)C=CC3=O)c2)cc1,-0.826
10,N#CCCn1cc(C(=O)Nc2ccc([N+](=O)[O-])cc2)c(-c2ccccc2)n1,-80.1
11,Cc1cc(NC(=O)CCN2C(=O)C3C4C=CC(C4)C3C2=O)c2ccccc2n1 (stereo not drawn),7.51
12,CCC1CCCCN1c1cc(C)nc2cc(-c3cccc(C)c3)nn12 (stereo not drawn),-1.65
13,O=C(CCc1ccncc1)NC1CCCc2c1cnn2-c1cc(F)cc(F)c1 (stereo not drawn),-56.5
14,COc1cccc(CNC(=O)COc2ccc(C(=O)c3ccccc3)cc2)c1,-11.7
15,CN1CCC(=NNC(=O)c2ccc(N(Cc3ccc(Cl)cc3)S(C)(=O)=O)cc2)CC1,-38
16,COC(=O)Cc1cc(=O)oc2cc(O)ccc12,5.29
17,CCCNC(=O)c1cccc(Cn2nc(C)c(Br)c2C)c1,-6.12
18,COc1cccc(NC(=O)CSc2nnc(-c3ccoc3C)n2-c2ccccc2)c1,-85.7
19,CS(=O)(=O)c1ccc(N2CCN(c3ccccn3)CC2)c([N+](=O)[O-])c1,-55
20,CCN1CCN(c2ccc([N+](=O)[O-])cc2C#N)CC1,-68.2
21,Cc1cccc(N2CCN(C(=O)C3CCCCC3)CC2)c1C,-24.8
22,CCOc1ccc(NC(=S)N2CCCN(Cc3cccc(Cl)c3)C2)cc1,-17.6
23,COc1ccc(OC)c(CC(=O)O)c1,10.8

row,Structure (SMILES),"hERG current change (%, negative = inhibition) at 10uM [%]"
1,CCOC(=O)C1CCN(C(=O)c2cc(S(=O)(=O)N3CCc4ccccc43)ccc2OC)CC1,-60.3
2,O=C(c1ccco1)N1CCN(c2c([N+](=O)[O-])nn(-c3ccc(Cl)cc3)[n+]2[O-])CC1,-57.2
3,Cc1cccc(NC(=O)COc2coc(CN3CCN(c4ccccc4)CC3)cc2=O)c1,-7.9
4,CC(C)[C@H]1C(=O)Nc2ccccc2N1C(=O)N[C@@H](Cc1ccccc1)C(=O)N[C@@H](Cc1ccccc1)C(=O)O,5.66
5,CCC(=NCCO)c1c(O)n(-c2ccc(Cl)cc2)c(=O)[nH]c1=O,15.5
6,CN(CC(=O)O/N=C(\N)c1ccccn1)S(=O)(=O)c1ccccc1,-4.98
7,COc1ccc(NC(=O)C2CCCN(S(=O)(=O)c3ccc4c(c3)CC(C)N4C(C)=O)C2)cc1 (stereo not drawn),24.3
8,CN(C)S(=O)(=O)c1ccc(C(=O)Nc2cc(S(=O)(=O)Nc3ccccc3Cl)ccc2N2CCCCC2)cc1,25.5
9,Cc1c(CN2CCCC(C(=O)Nc3cccc(-n4cccn4)c3)C2)cnn1C (stereo not drawn),7.86
10,CCOC(=O)N1CCN(C(=O)C(NS(=O)(=O)c2cccc3nsnc23)c2ccccc2)CC1 (stereo not drawn),-47.1
11,Cc1c(Cl)cccc1NC(=S)NCc1ccccc1,16.5
12,Cc1cccc(Cn2c(=O)c3c(nc4n3CCCN4Cc3ccccc3)n(C)c2=O)c1,-38.8
13,CC1CCN(S(=O)(=O)c2c[nH]c(=O)[nH]c2=O)CC1,6.09
14,Cc1ccc(C(=O)NCC(=O)OCc2nnc(-c3ccc([N+](=O)[O-])cc3)o2)s1,-67.3
15,CC1CCN(S(=O)(=O)c2ccc3[nH]c(=O)[nH]c3c2)CC1,-3.58
16,COc1ccc(CNC(=O)COC(=O)c2n[nH]c3ccccc23)cc1,7.27
17,COC(=O)c1cc(-c2c(-c3cc(OC)c(OC)c(OC)c3)noc2C)cc([N+](=O)[O-])c1,-67.8
18,Cc1ccc(Sc2ccc(CN3CCCC3)cc2[N+](=O)[O-])cc1,-83
19,COc1ccccc1NC(=O)Nc1nc(CC(=O)Nc2cc(F)ccc2F)cs1,-2.13
20,CCOCC(=O)Nc1cc(-c2cn3cccnc3n2)ccc1C,6.69
21,Cc1ccc(C(=O)c2ccc(N3CCOCC3)c(F)c2)cc1,-22
22,OCCNc1nc(Nc2ccc(Cl)cc2)nc(N2CCCC2)n1,-15.1
23,COCCN1CCN(Cc2nc(C3(c4ccc(C)cc4)CCCC3)no2)CC1,-9.3

row,Structure (SMILES),"hERG current change (%, negative = inhibition) at 10uM [%]"
1,CC(C)OC(=O)Cn1nnc(-c2ccccc2)n1,0.0206
2,Cc1cccc(C(=O)NCC(=O)NC2CCN(Cc3ccccc3)CC2)c1,-7.99
3,O=C(CN1CCN(S(=O)(=O)c2ccc(Cl)cc2)CC1)Nc1ccc2c(c1)OCCO2,-5.94
4,Fc1ccc(C2c3[nH]c4ccccc4c3CCN2Cc2ccoc2)cc1 (stereo not drawn),-26.8
5,O=C1c2ccc([N+](=O)[O-])cc2C(=O)N1c1ccc([N+](=O)[O-])cn1,14.5
6,CCCC(c1nnnn1CCOC)N1CCN(C(=O)c2ccco2)CC1.Cl (stereo not drawn),-4.1
7,COc1cc(C(=O)NC2CC3CCCC(C2)N3Cc2ccccc2)cc(OC)c1OC (stereo not drawn),8.89
8,CC1CN(CCOCCSc2ccccc2)CC(C)O1.Cl (stereo not drawn),-14.9
9,Cc1ccccc1C(=O)NC1CC2CCCC(C1)N2Cc1ccc(Cl)cc1 (stereo not drawn),-71
10,COc1cc([N+](=O)[O-])ccc1NC(=O)COC(=O)CCOc1ccc(C)cc1,-11.2
11,Cc1cccc(-n2cc(CN3CCN(Cc4nccn4C)CC3)c(-c3cccc(F)c3)n2)c1,2.98
12,CC1CC(C)CN(C(=O)c2cc(-c3ccccn3)nc3ccccc23)C1 (stereo not drawn),-6.19
13,CNC(=O)c1nn(-c2ccccc2)ccc1=O,-1.51
14,Cn1nc(C(=O)N2CCCC2)c2ccccc2c1=O,23
15,C/C(N)=C(/C#N)C(=O)CSc1cc(C)c2cc(C)cc(C)c2n1,2.54
16,COc1ccc(/C=C/C(=O)N2CC(C)OC(C)C2)cc1OC (stereo not drawn),-11
17,C=C(C)COc1ccc2c(C)c(CC(=O)N3C[C@H]4C[C@@H](C3)c3cccc(=O)n3C4)c(=O)oc2c1,-48.5
18,Cc1ccsc1C(=O)C1CCCN(Cc2cc(C(C)C)n[nH]2)C1 (stereo not drawn),-43.9
19,CCOC(=O)c1cn2nc(N3CCCC3)ccc2n1,1.32
20,C=CCc1ccccc1OCC(O)CN1CCN(c2ccc(OC)cc2)CC1.Cl (stereo not drawn),-66.5
21,Cc1nnc2c(NC3CCCC3)nc3ccccc3n12,-37.3
22,O=C(O)c1ccc(NS(=O)(=O)c2ccc(Cl)cc2)cc1,0.513
23,COc1ccccc1NS(=O)(=O)c1cc(NC(=O)C2CC2)ccc1N1CCOCC1,45.4

row,Structure (SMILES),"hERG current change (%, negative = inhibition) at 10uM [%]"
1,Cc1c(CN2CCCC(CO)(Cc3cccc(Cl)c3)C2)cnn1C (stereo not drawn),-11.2
2,O=C(Nc1ccc(F)cc1)C1CCN(S(=O)(=O)c2cccs2)CC1,-24.4
3,O=C(NC1CCCN(CCc2ccccc2)C1)c1c(F)cccc1F (stereo not drawn),-46.2
4,Fc1cccc(Cl)c1-c1nnc2ccc3ccccc3n12,10.3
5,Cc1nc2ccccc2c(=O)n1-c1ccc(Cl)c(Cl)c1,-8.26
6,Cc1ccc(NC(=O)CN2CCN(Cc3ccccc3)CC2)cc1F,-71.2
7,C=CCNC(=O)c1ccc(CN(c2ccc(OCC)cc2)S(=O)(=O)c2ccc(C)cc2)cc1,-62
8,Cc1c2cnn(CC(=O)N3CCC4(CC3)OCCO4)c(=O)c2c(C)n1Cc1cccc(Cl)c1,1.18
9,Cc1ccc(-c2nc(NCCCO)c3ccccc3n2)cc1,-41.2
10,O=C(CCc1ccccc1)N1CCN(c2ccccc2F)CC1,15.9
11,CCOC(=O)[C@@H]1[C@H]2COc3cc(OC)ccc3[C@@H]2N2C(=O)N(c3cccc(C)c3)C(=O)[C@@]12C,-5.14
12,Cc1cccc(NC(=S)NCCN(C2CCCCC2)C2CCCC2)c1,-70.3
13,CCN(CC)CCCN(Cc1cc2cc3c(cc2[nH]c1=O)OCO3)C(=S)Nc1ccccc1OC,-10.5
14,CC(C)(C)c1cc(NC(=O)C2CCCO2)no1 (stereo not drawn),11.6
15,CCN(CC)S(=O)(=O)c1ccc(NCc2ccccc2)nc1,-11.3
16,CCn1nc(C)cc1C(=O)NC1CCCc2c1cnn2-c1cc(F)cc(F)c1 (stereo not drawn),-5.58
17,CC(=O)c1ccc(OCCCC(=O)N2CCN(S(=O)(=O)c3ccc(C)cc3C)CC2)cc1,-40.8
18,O=C(NNS(=O)(=O)c1ccc([N+](=O)[O-])cc1)C(=O)Nc1cccc(C(=O)O)c1,11.9
19,O=C1CC(c2cccc([N+](=O)[O-])c2)c2c(ccc3ccccc23)N1 (stereo not drawn),10.3
20,COc1ccccc1N1C(=O)c2ccc(C(=O)Nc3cccc(C(C)=O)c3)cc2C1=O,1.69
21,CSCCC(NC(=O)c1ccc([N+](=O)[O-])cc1Cl)C(=O)OCC(=O)NCCCc1ccccc1 (stereo not drawn),-57.8
